Tat export inh: blocks Tat-dependent protein export in E. coli; E. coli MC4100 TorA-mCherry Tat export, fluorescence; inhibition, % at 10 µM; 0.036% of 340,000 active; AID 488895;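 active = mean replicate inhibition at least 50% and at least half of replicates individually reaching 50%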;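 note: exported cargo escapes ClpAP degradation while cytoplasmic cargo is degraded and loses fluorescence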
phage Ecoli inh: E. coli growth loss with phage present | growth absorbance | inhibition, % at 11.9 µM | 0.26% of 360,000 active; in the data active = inhibition above about 11%
E coli growth-1: E. coli growth inhibition | Escherichia coli growth, OD600, 23 h; hits give low values | AID 1053175 | OD600 absorbance (concentration not given with the values) | 0.21% of 330,000 active;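 active = OD600 absorbance below the run mean of sample wells minus 3.6 SD, in any replicate, cut at about 0.56 in these data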
E coli growth-2: reduces bacterial viability in AddAB counter-screen | inhibition, % at 11.9 µM | 0.27% of 330,000 active | E. coli V3065 growth, OD600 absorbance, 18 h;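 active = inhibition above the campaign's mean inhibition across all tested compounds plus 3 SD, cut at about 9.9% in these data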;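 note: uninfected addAB+ strain grown without phage in ampicillin broth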
AddAB inh: less growth of phage-infected E. coli with AddAB; E. coli expressing H. pylori AddAB, absorbance growth; inhibition, % at 11.9 µM; 0.29% of 330,000 active; AID 435030; in the data active = inhibition above about 12%
AddAB confirm: confirmation screen: growth loss of phage-infected E. coli expressing H. pylori AddAB | 64% of 880 active | E. coli V3065 expressing H. pylori AddAB, T4 phage, OD; T4 phage with gene 2 nonsense mutations | shares compounds with AddAB inh | inhibition, % at 11.9 µM | AID 488942;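 active = mean inhibition above a set limit taken from the earlier primary screen, cut at about 13% in these data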;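 note: higher means less bacterial growth since AddAB block lets phage replicate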
RecBCD counter: counter-screen: growth loss of RecBCD+ E. coli with mutant T4 phage. shares compounds with AddAB inh. E. coli V66 + mutant T4 phage, OD growth. inhibition, % at 11.9 µM. 73% of 880 active;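 active = mean inhibition above the mean of solvent-only control wells plus 3 SD, cut at about 4% in these data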;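 note: optical density read after an 18 h incubation at 37 °C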
bact viab count: counter-screen: bacterial growth inhibition. shares compounds with AddAB inh. bacterial viability, absorbance (AddAB counterscreen). inhibition, % at 11.9 µM. 35% of 880 active. AID 488956; in the data active = inhibition above about 25%
RecBCD conf: confirmation: growth loss of phage-infected RecBCD+ E. coli (RecBCD inhibitor screen); shares compounds with phage Ecoli inh; E. coli V66 + T4 2- phage, growth OD; inhibition, % at 11.9 µM; 45% of 890 active;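 active = mean inhibition over triplicates exceeding the hit threshold derived in the original primary screen, cut at about 11% in these data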
Ecoli viability: bacterial viability inhibition counter-screen for RecBCD; inhibition, % at 11.9 µM; shares compounds with phage Ecoli inh; AID 651983; E. coli viability, absorbance (OD) growth; 29% of 890 active; in the data active = inhibition above about 20%;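 note: E. coli strain V66 grown with compound alone and no phage infection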
AddAB counter: growth loss of phage-infected AddAB E. coli, RecBCD counter-screen. shares compounds with phage Ecoli inh. E. coli expressing H. pylori AddAB + T4 phage, OD growth; gene 2 mutant T4, recBCD-deleted host. inhibition, % at 11.9 µM. 45% of 890 active. AID 651984;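 active = mean inhibition above the solvent-only control wells' mean plus 3 SD, cut at about 22% in these data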;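 note: higher means less bacterial growth from phage killing when AddAB is blocked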
Large screens that a line does not name were inactive (follow-up assays come after a bar, where shown). Only some compounds are listed: those with a hit (about 0.51% of all), similar ones and a draw of the others.

Cc1cccc(N2C(=O)C(=CN3CCN(C(=O)c4ccco4)CC3)C(=O)NC2=S)c1	none (no result: Tat export inh, phage Ecoli inh, E coli growth-2, AddAB inh)
CN1/C(=C\C=C\C2=[N+](C)c3ccc4ccccc4c3C2(C)C)C(C)(C)c2ccccc21	E coli growth-2 51, AddAB inh 30 (no result: Tat export inh, phage Ecoli inh, E coli growth-1) | AddAB confirm 77 | RecBCD counter 66 | bact viab count 78
C1=C(CCNCc2ccccc2)CCCC1	E coli growth-1 0.45
CCN(CC)S(=O)(=O)c1ccc(N=Cc2c(O)n(-c3ccccc3)c(=O)[nH]c2=O)cc1	none
Cc1nc2c(=O)n(C)c(=O)nc-2n(C)n1	phage Ecoli inh 41.8, E coli growth-1 0.049, E coli growth-2 41.9, AddAB inh 40.5 | AddAB confirm 48.1 | RecBCD counter 39.1 | bact viab count 42.2 | RecBCD conf 43.5 | Ecoli viability 48.1 | AddAB counter 60.5
Cc1ccc(C[n+]2c(-c3ccc(C)cc3)cc(-c3ccc(C)cc3)cc2-c2ccc(C)cc2)cc1	E coli growth-1 0.41, E coli growth-2 25, AddAB inh 16 (no result: phage Ecoli inh) | AddAB confirm 55 | RecBCD counter 12 | bact viab count inactive
COC(=O)C1C(O)C(C)C(O)C(C)C=CC=C(C)C(=O)Nc2c(C)c(OC(C)=O)c3c(c2O)C(=O)C(C)=C2OCOC(=C23)C(C)=CC(C)(O)C(O)C(C)C1O (stereo not drawn)	E coli growth-1 0.12 (no result: Tat export inh, phage Ecoli inh, E coli growth-2, AddAB inh)
COC(=O)C1=C(c2cccc(OCc3ccccc3)c2)CC2CCC1N2C(=O)NCCOc1ccccc1 (stereo not drawn)	none (no result: Tat export inh, phage Ecoli inh, E coli growth-2, AddAB inh)
COC(=O)[C@@]1(Cc2ccc(F)cc2)C2c3cc(C(=O)N(C)C)[nH]c3CC2CN1C(=O)c1ccccc1 (stereo partly drawn)	none (no result: Tat export inh, phage Ecoli inh, E coli growth-2, AddAB inh)
Cc1cc([N+](=O)[O-])c2ccccc2[n+]1[O-]	E coli growth-1 0.48, E coli growth-2 21, AddAB inh 28 (no result: phage Ecoli inh) | AddAB confirm 99 | RecBCD counter 11 | bact viab count 33
CN(C)C1C(=O)C(C(N)=O)=C(O)C2(O)C(=O)C3=C(O)c4c(O)cccc4C(C)(O)C3C(O)C12 (stereo not drawn)	Tat export inh 138.0, phage Ecoli inh 98.9, E coli growth-1 0.064 | RecBCD conf 101.5 | Ecoli viability 104.1 | AddAB counter 102.4
COC(=O)C1=C(c2ccc(F)cc2OCc2ccccc2)CC2CCC1N2C(=O)NCc1ccc(C)cc1 (stereo not drawn)	none (no result: Tat export inh, phage Ecoli inh, E coli growth-2, AddAB inh)
CC1CCC2C(C)C(=O)OC3OC4(C)CCC1C32OO4 (stereo not drawn)	E coli growth-1 0.43
CCN1C[C@]2(COC)CCC(O)[C@@]34C5CC6C(OC)C[C@@](O)(C5C6OC)[C@@](O)(C(OC)C23)C14 (stereo partly drawn)	none (no result: Tat export inh, phage Ecoli inh, E coli growth-2, AddAB inh)
CC(Cc1ccccc1)[N+]([O-])=Cc1ccc(C(F)(F)F)cc1 (stereo not drawn)	none (no result: Tat export inh, phage Ecoli inh, E coli growth-2, AddAB inh)
COC(=O)C1=C(c2cccc(OC)c2OC)CC2CCC1N2C(=O)N1CCCC1 (stereo not drawn)	none (no result: Tat export inh, phage Ecoli inh, E coli growth-2, AddAB inh)
COC(=O)C1=C(c2cccc(OC)c2OC)CC2CCC1N2C(=O)NCC1CC1 (stereo not drawn)	none (no result: Tat export inh, phage Ecoli inh, E coli growth-2, AddAB inh)
CCCNC1=C(C)C(=O)C2=C(C1=O)C(COC(N)=O)[C@]1(OC)C3NC3CN21 (stereo partly drawn)	phage Ecoli inh 23, E coli growth-1 0.13, E coli growth-2 46, AddAB inh 44 | AddAB confirm 98 | RecBCD counter 45 | bact viab count 82
COc1cc2c3cc1Oc1c(OC)c(OC)cc4c1C(Cc1ccc(cc1)Oc1cc(ccc1O)CC3N(C)CC2)N(C)CC4 (stereo not drawn)	none (no result: Tat export inh, phage Ecoli inh, E coli growth-2, AddAB inh)

Bioassay records as filed in PubChem.
